Screening data deposited in PubChem by Broad Institute.
This excerpt belongs to a sample that is enriched for hits.
CD40 NFkB inh – inhibitors of CD40-induced NF-kB signaling, primary screen, BL2 cells, luciferase reporter, single point | CD40L-induced, 4 h | inhibition, % at 10 µM | 83,000 tested, 0.94% active | AID 1053188, 2014;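 active means mean inhibition of at least 50% with a set share of replicates also reaching that level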;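 further: 0% = neutral control wells and 100% = IKK inhibitor VII at 50 µM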
* marks the source's active call; other numbers are inactive results; [ ] = another dose, or the depositor's remark.

SMILES | CD40 NFkB inh
CN1c2ccc(-c3cccc(F)c3)cc2[C@H]2[C@H](CCN2C(=O)C2CCCC2)[C@H]1CO | 54*
CCCC#Cc1ccc2c(c1)[C@@H]1[C@@H](CCN1S(=O)(=O)c1ccccc1C)[C@@H](CO)N2 | -3[25 µM]
Cc1ccc(S(=O)(=O)N(C)C[C@@H]2OCCCC[C@@H](C)Oc3ccc(NS(C)(=O)=O)cc3C(=O)N([C@@H](C)CO)C[C@@H]2C)cc1 | 9
CC(=O)c1cc(-c2ccccc2)n(CC(=O)NCc2cccs2)c1C | 54*
N#C[C@@H]1[C@@H](c2ccc(C#Cc3ccccc3F)cc2)[C@H](CO)N1C(=O)C1CCC1 | -29
COCC(C)n1c(C)cc(C(=O)COC(=O)c2cccn2C)c1C (stereo unspecified) | 52*
CC(=O)Nc1ccc2c(c1)Cc1ccc(Cl)cc1-2 | -51
O=C(Nc1cccc2cccnc12)c1ccc2c(c1)OCCO2 | -40
O=C(Cc1ccccc1)N1CC[C@@H]2[C@@H](CO)Nc3ccc(-c4cccc(F)c4)cc3[C@@H]21 | -16[25 µM]
CCOC(=O)c1c(C)[nH]c(C)c1C(=O)COC(=O)CNC(=O)C1CCCCC1 | 1
C[C@H]1CN([C@@H](C)CO)C(=O)c2ccccc2-c2ccccc2CO[C@H]1CN(C)Cc1ccc(F)cc1 | 2
CN(C)CC#Cc1ccc([C@@H]2[C@H]3CN(C(=O)Nc4cc(F)ccc4F)CCCCN3[C@H]2CO)cc1 | -11[25 µM]
CN(C)C(=O)c1cccc(-c2ccc3c(c2)[C@H]2[C@H](CCN2C(=O)C2CC2)[C@@H](CO)N3)c1 | -11
C[C@@H]1CN([C@@H](C)CO)C(=O)c2cc(N(C)C)ccc2O[C@H]1CN(C)S(=O)(=O)c1cn(C)cn1 | 2[25 µM]
N#C[C@H]1[C@H](c2ccc(C#Cc3ccccc3F)cc2)[C@H](CO)N1C(=O)C1CCC1 | -3
CN(C)C(=O)c1cc(-c2ccccc2)no1 | -48
O=C(Cc1ccccn1)N[C@H]1CC[C@@H](CCNS(=O)(=O)c2cccc(F)c2)O[C@@H]1CO | 8[25 µM]
CCCNC(=O)N1[C@H](C#N)[C@@H](c2ccc(-c3ccc(C(=O)N(C)C)cc3)cc2)[C@@H]1CO | -26[25 µM]
CO[C@H]1CN(C)C(=O)c2ccc(NC(=O)c3cc(C)on3)cc2OC[C@@H](C)NC[C@H]1C | 5[25 µM]
Cn1c(=O)c2[nH]c(SCCN3CCCCC3)nc2n(C)c1=S | 7
O=C(C[C@H]1C[C@H]2c3cc(NC(=O)C4CCC4)ccc3O[C@H]2[C@H](CO)O1)NCc1ccc(Cl)cc1 | 11[25 µM]
CN(C)C(=O)c1cccc(-c2ccccc2[C@@H]2[C@@H](CO)N(C(=O)C3CCCC3)[C@H]2C#N)c1 | 1
CC(OC(=O)c1cc(Br)ccc1O)C(=O)Nc1ccc(S(=O)(=O)N2CCCC2)cc1 (stereo unspecified) | 65*
CN(C)C(=O)c1ccc(-c2ccccc2[C@H]2[C@H](C#N)N(C(=O)C3CCCC3)[C@H]2CO)cc1 | 0
Cc1[nH]c2ccccc2c1C(c1ccncc1)N1CCC(C)CC1 (stereo unspecified) | 16
SMILES | CD40 NFkB inh
O=C(C[C@@H]1CC[C@H]2[C@@H](COC[C@H](O)CN2C(=O)c2ccncc2)O1)NCc1cc(F)cc(F)c1 | -3[25 µM]
Cc1cc(C=O)c(C)c2c1[nH]c1ccccc12 | 10
C[C@@H]1CN([C@H](C)CO)C(=O)c2c(c3ccccc3n2C)-c2ccccc2CO[C@H]1CN(C)C(=O)Nc1cccc(Cl)c1Cl | 54*[25 µM]
Cc1nc2ccccn2c(=O)c1CCN1CCC(C(=O)c2ccc(F)cc2)CC1 | 5
CCCNC(=O)N1[C@H](CO)[C@H](c2ccc(-c3cccc(OC)c3)cc2)[C@@H]1C#N | 68*[25 µM]
O=C(Nc1ccccc1F)N1CCCCN2[C@H](CO)[C@H](c3ccc(/C=C/c4ccccc4)cc3)[C@H]2C1 | 89*[25 µM]
CC(=O)Nc1ccc2c(c1)CC(=O)N(C)C[C@@H](C)[C@H](CN(C)C(=O)NC(C)C)O2 | 18
CO[C@H]1CN(C)C(=O)c2ccc(NS(=O)(=O)c3c(C)noc3C)cc2OC[C@@H](C)NC[C@@H]1C | 0[25 µM]
Nc1nc(N)c2cc(Sc3ccc(Cl)cc3)ccc2n1 | 0
COc1ccc(-c2ccc3c(c2)[C@@H]2[C@@H](CCN2C(=O)NC2CCCC2)[C@H](CO)N3C)cc1 | 19
O=C(NCCNc1ccnc2cc(Cl)ccc12)c1ccccc1F | 37*
CCN(CC(=O)Nc1c(F)cccc1F)C(=O)/C=C/c1ccc(C)o1 | 84*
Cc1cc(NC(=O)c2ccc(F)cc2)no1 | -21
OC(COc1ccc2ccccc2c1)CN1CCCC1 (stereo unspecified) | -36
c1csc(C2=NNC(=NC3CCCCC3)SC2)c1 | -44
C[C@H](CO)N1C[C@H](C)[C@@H](CN(C)C(=O)Nc2cccc(Cl)c2Cl)OCc2ccccc2-c2c(n(C)c3ccccc23)C1=O | 34[25 µM]
Cn1cnc(CCNC(=O)C[C@H]2CC[C@@H]3[C@H](COC[C@@H](O)CN3C(=O)Nc3ccc(C(F)(F)F)cc3)O2)c1 | 21[25 µM]
CN(C)S(=O)(=O)c1cccc(-c2cn3ccccc3n2)c1 | -28
COc1ccc(-c2ccccc2[C@@H]2[C@@H](C#N)N(C(=O)C3CCOCC3)[C@H]2CO)cc1 | -14[25 µM]
CN(C)C(=O)C[C@H]1C[C@H]2c3cc(NC(=O)c4cccnc4)ccc3O[C@H]2[C@H](CO)O1 | 1[25 µM]
Nc1nc2ccccc2cc1S(=O)(=O)c1ccccc1 | 6
CN1C[C@@H]2[C@H](c3ccccc31)[C@@H](CO)N2C(=O)C1CCCC1 | -49
N#CC(C#N)=C(N)/C(C#N)=C/c1cc(O)c(O)c(O)c1 | -18[25 µM]
c1ccc2c(-c3nc4ccccc4[nH]3)cccc2c1 | -2
O=C(C[C@H]1C[C@@H]2c3cc(NC(=O)NC4CCCC4)ccc3O[C@@H]2[C@@H](CO)O1)NCc1cccnc1 | 17
SMILES | CD40 NFkB inh
N#C[C@@H]1[C@H](c2ccc(C#CC3CCCC3)cc2)[C@@H](CO)N1C(=O)c1cccc(F)c1 | 66*
COC(=O)c1ccc(CSc2cc(C)c3cc(C)cc(C)c3n2)o1 | 55*
CC(C)[C@H]1C(=O)N[C@H](c2cccc(Cl)c2)CC=CC[C@H](C)Oc2ccccc2C(=O)N1C (mixture of isomers) | 6[25 µM]
COC(=O)C[C@H]1CC[C@@H]2[C@@H](COc3ccc(NS(=O)(=O)c4ccc(C)cc4)cc3C(=O)N2C)O1 | -11[25 µM]
CC(=O)N(C)c1ccc(NC(=S)Nc2ccc(C(C)C)cc2)cc1 | -14
O=[N+]([O-])c1ccc(Sc2ccccn2)nc1 | -12
C/C=C/c1ccc([C@@H]2[C@@H](CO)N(C(=O)CN(C)C)C23CN(C(=O)C2CCOCC2)C3)cc1 | -6[25 µM]
COc1ccc2c3c([nH]c2c1)[C@@H](CO)N(Cc1ccc(Cl)cc1)CC31CN(S(C)(=O)=O)C1 | 11[25 µM]
Cc1ccccc1S(=O)(=O)N1C[C@@H](O)COC[C@@H]2O[C@@H](CC(=O)N3CCCCC3)CC[C@H]21 | -2[25 µM]
O=C(Nc1ccccc1F)N1CCCCN2[C@H](CO)[C@H](c3ccc(/C=C/c4ccccc4)cc3)[C@@H]2C1 | 14[25 µM]
COCCN(C[C@H]1N[C@H](CO)[C@@H]1c1ccc(-c2cccc(C#N)c2)cc1)C(C)=O | 2[25 µM]
